The target of assay [1] is Paired box protein Pax-6 (Homo sapiens) (UniProt P26367). Briefly: ATG_Pax6_CIS: Attagene CIS-FACTORIAL HepG2 Assay for human Paired Box 6 (PAX6) (AID 2282956). As to conditions: HepG2 CIS-FACTORIAL PAX6 reporter transcription, RNA readout; actives raise or lower the signal. The method, boiled down: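 Transient MRTU transfection of HepG2 → compound exposure 24 h → TriZol RNA, oligo(dT) RT → PCR, 6-FAM primer extension, HpaI cut → capillary electrophoresis; activity fitted both directions against DMSO.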

A short description of assay [2]: ATG_PXRE_CIS: Attagene CIS-FACTORIAL HepG2 Assay for human Pregnane X Receptor Element (PXRE) (AID 2282957). As to conditions: HepG2 Attagene CIS-FACTORIAL PXRE reporter, mRNA; actives raise or lower the signal. The method, boiled down: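 Transfect HepG2 with MRTUs (cis promoter elements); dose chemical, incubate 24 h; isolate RNA, RT with oligo(dT), PCR, 6-FAM label, HpaI cut, CE. Gain/loss fit vs DMSO.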

Assay [3] in a line: ATG_PPRE_CIS: Attagene CIS-FACTORIAL HepG2 Assay for human Peroxisome Proliferator-activated Response Element (PPRE) (AID 2282958). To be noted: HepG2 PPRE cis-element reporter, Attagene transcription factor profiling; actives raise or lower the signal. The method, boiled down:
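DMSO served as negative control and baseline for bidirectional curve fitting. Signal came from PPRE-regulated reporter mRNA in HepG2 cells, measured 24 h post-dosing by RT-PCR, 6-FAM primer extension and capillary electrophoresis.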

Assay [4] in a line: ATG_Sox_CIS: Attagene CIS-FACTORIAL HepG2 Assay for human SRY-box transcription factor (SOX) (AID 2282960). As to conditions: HepG2 Attagene cis-factorial SOX reporter, mRNA; actives raise or lower the signal. In a few lines:
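Fluorescence-labelled cDNA fragments from reporter transcripts, sized by CE, give the signal. Cells: HepG2, transiently transfected with cis-regulated reporter units. Exposure 24 h; DMSO negative control; bidirectional curve fitting.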

Assay [5] addresses Transcription factor Sp1 (Homo sapiens) (UniProt P08047). The assay is described as follows: ATG_Sp1_CIS: Attagene CIS-FACTORIAL HepG2 Assay for human Specificity Protein 1 (Sp1) (AID 2282961). As to conditions: HepG2 Sp1 cis-reporter transcription, actives raise or lower the signal. The method, boiled down: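 Chemicals are dosed onto HepG2 cells transfected with multiple cis-promoter reporter constructs, and after 24 h reporter RNA is reverse-transcribed, PCR-amplified and resolved by capillary electrophoresis for fluorescence quantitation; activity is scored up or down against DMSO.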

Assay [6] in a line: ATG_SREBP_CIS: Attagene CIS-FACTORIAL HepG2 Assay for human Sterol Regulatory Element Binding (SREBP) (AID 2282962). As to conditions: HepG2 Attagene cis-factorial SREBP reporter, mRNA; actives raise or lower the signal. In a few lines:
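Transfected HepG2 (cis-regulated reporter library, endogenous TFs) → compound 24 h → total RNA → oligo(dT) RT → reporter-specific PCR → FAM primer extension, HpaI cut → CE fluorescence. Fit bidirectional vs DMSO.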

Assay [7] has as its target Signal transducer and activator of transcription 3 (Homo sapiens) (UniProt P40763). Briefly: ATG_STAT3_CIS: Attagene CIS-FACTORIAL HepG2 Assay for human Signal Transducer and Activator of Transcription 3 (STAT3) (AID 2282963). To be noted: HepG2, Attagene cis-factorial STAT3 reporter transcription; actives raise or lower the signal. The method, boiled down: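 Values derive from bidirectional fits relative to DMSO of reporter mRNA levels, measured by RT-PCR with capillary electrophoresis, in HepG2 cells carrying transiently transfected cis-regulated reporter units and exposed 24 h.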

The nature of assay [8]: ATG_TA_CIS: Attagene CIS-FACTORIAL HepG2 Assay for human TA Basal Promoter (AID 2282964). To be noted: HepG2 Attagene CIS-factorial TA basal promoter reporter; actives raise or lower the signal. The method, boiled down:
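Read-out: fluorescent reporter-transcript fragments resolved by capillary electrophoresis after RT-PCR and HpaI digestion. Source: HepG2 cells carrying transiently transfected multi-reporter cis constructs, treated 24 h. Endpoint fitted bidirectionally relative to DMSO.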

A short description of assay [9]: ATG_TCF_b_cat_CIS: Attagene CIS-FACTORIAL HepG2 Assay for human T-Cell-Factor with beta-catenin (TCF/b-cat) (AID 2282965). To be noted: HepG2 TCF/beta-catenin cis-reporter transcription, actives raise or lower the signal. The method, boiled down:
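HepG2, transient MRTU transfection, cis-element-driven reporters (endogenous TFs). 24 h compound exposure. Readout: reporter mRNA by RT-PCR + 6-FAM primer extension, HpaI digest, capillary electrophoresis. Gain/loss fit vs DMSO baseline.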

Assay [10] in a line: ATG_TAL_CIS: Attagene CIS-FACTORIAL HepG2 Assay for human TAL Basal Promoter (AID 2282966).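 Also: background control endpoint measuring basal TAL promoter reporter mRNA not a specific factor.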 As to conditions: HepG2 Attagene cis-factorial TAL promoter reporter; actives raise or lower the signal. In a few lines:
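Fluorescence of labelled reporter cDNA fragments, resolved by capillary electrophoresis, gave the readout. Human HepG2 liver cells carried transiently transfected cis-element reporter units and were treated for 24 hours; activity was fitted bidirectionally against DMSO.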

Assay [11] is described as follows: ATG_TGFb_CIS: Attagene CIS-FACTORIAL HepG2 Assay for human Transforming Growth Factor (TGF) (AID 2282967). As to conditions: HepG2 Attagene CIS TGFb reporter, mRNA transcription; actives raise or lower the signal. In a few lines:
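Transient MRTU transfection of HepG2 (FuGene 6). Dose 24 h. TriZol RNA, oligo(dT) RT, PCR, 6-FAM primer extension, HpaI cut, CE. Bidirectional fit, DMSO = baseline.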

Assay [12] in a line: ATG_VDRE_CIS: Attagene CIS-FACTORIAL HepG2 Assay for human Vitamin D Receptor Element (VDRE) (AID 2282968). To be noted: HepG2 VDRE cis-reporter transcription, actives raise or lower the signal. In a few lines:
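Cell-based multiplexed reporter format in human liver HepG2 cells, 24 h post-dose. Fluorescence from capillary electrophoresis of reporter cDNA gives the signal, with DMSO as negative control and baseline.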

Assay [13] deals with Nuclear receptor subfamily 1 group I member 3 (Homo sapiens) (UniProt Q14994). The assay is described as follows: ATG_CAR_TRANS: Attagene TRANS-FACTORIAL HepG2 Assay for human Constitutive Androstane Receptor (CAR) (AID 2282969; active = hit-call score of the fitted dose curve at least 0.9, where 1 is the maximum;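 also: activators raise reporter mRNA above DMSO so AC50 marks induction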). As to conditions: HepG2 Attagene TRANS-FACTORIAL CAR reporter. In a few lines:
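HepG2 cells transiently transfected with GAL4-UAS reporter units; TRANS format reads activity of exogenous chimeric NR-Gal4 protein. After 24 h dosing, reporter mRNA quantified by RT-PCR, 6-FAM labelling and capillary electrophoresis; gain of signal fitted against DMSO.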

The target of assay [14] is Estrogen receptor (Homo sapiens) (UniProt P03372). The assay is described as follows: ATG_ERa_TRANS: Attagene TRANS-FACTORIAL HepG2 Assay for human Estrogen Receptor alpha (ERa) (AID 2282970; active = hit-call score of the fitted dose curve at least 0.9, where 1 is the maximum). As to conditions: HepG2 Attagene TRANS ERa GAL4 reporter, mRNA. The method, boiled down:
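Human liver HepG2, transient transfection of multiple GAL4-UAS reporter units; TRANS format (exogenous NR-Gal4 chimera). 24 h dosing. Readout: reporter mRNA, RT-PCR, 6-FAM primer extension, HpaI digest, capillary electrophoresis. Positive direction vs DMSO.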

Assay [15] deals with X-box-binding protein 1 (Homo sapiens) (UniProt P17861). Briefly: ATG_Xbp1_CIS: Attagene CIS-FACTORIAL HepG2 Assay for human X-box Binding Protein 1 (XBP1) (AID 2282972). To be noted: HepG2 XBP1 cis-element reporter, Attagene multiplex; actives raise or lower the signal. The method, boiled down: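 HepG2, transient MRTU transfection (cis-promoter driven), 24 h compound exposure. Total RNA → oligo(dT) RT → PCR → 6-FAM labeling → HpaI cut → CE. Bidirectional fit vs DMSO.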

Assay [16] in a line: ATG_M_19_TRANS: Attagene TRANS-FACTORIAL HepG2 Assay for M19 Transcription Factor (Internal Marker) (AID 2282974; active = hit-call score of the fitted dose curve at least 0.9, where 1 is the maximum). To be noted: HepG2 Attagene TRANS-FACTORIAL M19 internal marker reporter. The method, boiled down:
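Multiplexed TRANS format: HepG2 liver cells bearing transient GAL4-UAS reporter units, chemical treatment 24 h, reporter transcripts quantified by RT-PCR plus capillary electrophoresis. DMSO defines baseline.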

Assay [17] is described as follows: ATG_RORE_CIS: Attagene CIS-FACTORIAL HepG2 Assay for human RAR-related Orphan Receptor Element (RORE) (AID 2282959). To be noted: HepG2 Attagene cis-factorial RORE reporter, mRNA; actives raise or lower the signal. In a few lines:
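Transfect HepG2 with MRTUs; treat 24 h; extract RNA; RT with oligo(dT); PCR with reporter-specific primers; 6-FAM primer extension; HpaI digest 2 h at 37 C; capillary electrophoresis. Fit vs DMSO, bidirectional.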

Assay [18] in a line: ATG_GAL4_TRANS: Attagene TRANS-FACTORIAL HepG2 Assay for GAL4 (Internal Marker) (AID 2282976; active = hit-call score of the fitted dose curve at least 0.9, where 1 is the maximum). To be noted: HepG2 Attagene TRANS GAL4 internal marker reporter. In a few lines:
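First, HepG2 cells were transfected with reporter units under GAL4-UAS control. Next, they were treated with chemical for 24 h. Finally, RNA was reverse-transcribed, PCR-amplified, FAM-labelled and resolved by capillary electrophoresis, with induction scored against DMSO.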

Records with an inconclusive call do not appear. Calls of active or inactive are those of the source. The calls were made as follows, unless noted: active = hit-call score of the fitted dose curve at least 0.9, where 1 is the maximum; inactive = score below 0.9.

Chain of Transcription factor Sp1 (Homo sapiens) (P08047 whole entry, looked up): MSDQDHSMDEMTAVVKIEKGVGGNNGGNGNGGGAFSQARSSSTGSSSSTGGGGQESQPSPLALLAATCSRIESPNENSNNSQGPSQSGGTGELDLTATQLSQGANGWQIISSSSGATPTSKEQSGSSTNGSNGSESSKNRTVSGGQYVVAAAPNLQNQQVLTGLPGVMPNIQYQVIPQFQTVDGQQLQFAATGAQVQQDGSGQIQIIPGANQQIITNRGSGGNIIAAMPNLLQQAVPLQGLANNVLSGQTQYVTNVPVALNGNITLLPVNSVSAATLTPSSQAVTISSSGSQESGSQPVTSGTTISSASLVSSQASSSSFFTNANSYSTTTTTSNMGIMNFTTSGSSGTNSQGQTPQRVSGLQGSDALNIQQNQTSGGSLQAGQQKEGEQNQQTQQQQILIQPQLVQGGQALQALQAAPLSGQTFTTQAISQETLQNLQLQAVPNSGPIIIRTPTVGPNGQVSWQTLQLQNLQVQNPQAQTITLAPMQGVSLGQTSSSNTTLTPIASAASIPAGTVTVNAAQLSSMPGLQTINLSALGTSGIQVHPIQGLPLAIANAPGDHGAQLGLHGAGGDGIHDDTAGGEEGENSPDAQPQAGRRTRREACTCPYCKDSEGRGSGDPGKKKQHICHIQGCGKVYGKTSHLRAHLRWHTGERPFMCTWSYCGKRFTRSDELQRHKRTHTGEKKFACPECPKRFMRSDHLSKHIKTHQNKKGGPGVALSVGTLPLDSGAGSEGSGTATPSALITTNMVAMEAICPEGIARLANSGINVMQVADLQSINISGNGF
Chain of Estrogen receptor (Homo sapiens) (P03372 whole entry, looked up, the tested form may be a part): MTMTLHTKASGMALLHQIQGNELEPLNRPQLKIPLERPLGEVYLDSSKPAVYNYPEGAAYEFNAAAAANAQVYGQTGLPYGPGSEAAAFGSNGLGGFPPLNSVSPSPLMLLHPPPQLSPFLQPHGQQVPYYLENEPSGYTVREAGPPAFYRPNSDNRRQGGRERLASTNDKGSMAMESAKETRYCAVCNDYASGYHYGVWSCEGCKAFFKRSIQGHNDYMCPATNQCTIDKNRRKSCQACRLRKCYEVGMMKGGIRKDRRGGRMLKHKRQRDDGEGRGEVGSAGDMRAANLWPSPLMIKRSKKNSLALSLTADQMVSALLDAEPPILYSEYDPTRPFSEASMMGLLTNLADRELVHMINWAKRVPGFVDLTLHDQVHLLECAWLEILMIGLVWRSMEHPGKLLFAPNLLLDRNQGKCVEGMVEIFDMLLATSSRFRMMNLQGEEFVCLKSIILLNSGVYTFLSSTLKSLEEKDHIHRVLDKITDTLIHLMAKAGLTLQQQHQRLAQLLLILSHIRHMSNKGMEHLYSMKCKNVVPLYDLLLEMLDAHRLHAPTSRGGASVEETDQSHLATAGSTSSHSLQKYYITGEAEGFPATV
Chain of Signal transducer and activator of transcription 3 (Homo sapiens) (P40763 whole entry, looked up): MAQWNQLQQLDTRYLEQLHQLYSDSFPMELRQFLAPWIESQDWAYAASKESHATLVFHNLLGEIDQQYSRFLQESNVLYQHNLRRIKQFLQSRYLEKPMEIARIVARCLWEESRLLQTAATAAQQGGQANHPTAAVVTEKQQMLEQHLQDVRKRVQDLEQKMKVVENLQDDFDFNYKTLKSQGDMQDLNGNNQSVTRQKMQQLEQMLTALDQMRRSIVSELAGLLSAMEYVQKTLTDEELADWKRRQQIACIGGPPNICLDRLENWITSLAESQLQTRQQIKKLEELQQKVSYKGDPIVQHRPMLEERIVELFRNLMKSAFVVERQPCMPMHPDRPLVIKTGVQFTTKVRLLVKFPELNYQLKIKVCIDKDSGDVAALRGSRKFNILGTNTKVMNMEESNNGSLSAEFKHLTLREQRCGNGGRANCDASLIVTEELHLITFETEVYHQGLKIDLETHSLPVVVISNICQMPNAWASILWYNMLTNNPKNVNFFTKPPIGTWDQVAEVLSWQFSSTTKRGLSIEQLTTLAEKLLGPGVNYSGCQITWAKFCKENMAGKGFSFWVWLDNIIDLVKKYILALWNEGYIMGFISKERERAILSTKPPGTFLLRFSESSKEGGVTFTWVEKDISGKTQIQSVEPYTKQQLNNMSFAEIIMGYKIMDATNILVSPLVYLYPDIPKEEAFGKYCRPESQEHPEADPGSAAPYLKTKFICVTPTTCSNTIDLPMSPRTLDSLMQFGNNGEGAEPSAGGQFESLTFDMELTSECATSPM
Chain of X-box-binding protein 1 (Homo sapiens) (P17861 whole entry, looked up): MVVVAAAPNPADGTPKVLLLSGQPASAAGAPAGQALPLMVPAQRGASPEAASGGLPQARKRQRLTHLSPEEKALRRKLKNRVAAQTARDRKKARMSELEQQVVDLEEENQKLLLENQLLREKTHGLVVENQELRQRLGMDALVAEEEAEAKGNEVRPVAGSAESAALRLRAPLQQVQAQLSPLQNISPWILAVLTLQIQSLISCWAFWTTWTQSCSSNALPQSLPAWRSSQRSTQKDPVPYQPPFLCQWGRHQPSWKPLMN
Chain of Paired box protein Pax-6 (Homo sapiens) (P26367 whole entry, looked up): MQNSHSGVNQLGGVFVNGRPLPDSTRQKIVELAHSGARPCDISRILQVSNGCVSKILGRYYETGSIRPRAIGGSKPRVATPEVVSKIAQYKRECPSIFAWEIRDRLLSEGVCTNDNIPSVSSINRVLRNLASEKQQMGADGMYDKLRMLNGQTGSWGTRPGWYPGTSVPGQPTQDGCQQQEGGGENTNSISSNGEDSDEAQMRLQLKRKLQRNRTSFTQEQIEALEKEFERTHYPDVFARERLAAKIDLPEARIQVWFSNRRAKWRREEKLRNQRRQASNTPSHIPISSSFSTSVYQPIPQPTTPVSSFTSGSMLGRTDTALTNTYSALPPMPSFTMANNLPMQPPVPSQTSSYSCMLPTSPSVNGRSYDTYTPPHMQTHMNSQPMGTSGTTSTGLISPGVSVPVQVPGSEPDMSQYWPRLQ
Chain of Nuclear receptor subfamily 1 group I member 3 (Homo sapiens) (Q14994 whole entry, looked up, the tested form may be a part): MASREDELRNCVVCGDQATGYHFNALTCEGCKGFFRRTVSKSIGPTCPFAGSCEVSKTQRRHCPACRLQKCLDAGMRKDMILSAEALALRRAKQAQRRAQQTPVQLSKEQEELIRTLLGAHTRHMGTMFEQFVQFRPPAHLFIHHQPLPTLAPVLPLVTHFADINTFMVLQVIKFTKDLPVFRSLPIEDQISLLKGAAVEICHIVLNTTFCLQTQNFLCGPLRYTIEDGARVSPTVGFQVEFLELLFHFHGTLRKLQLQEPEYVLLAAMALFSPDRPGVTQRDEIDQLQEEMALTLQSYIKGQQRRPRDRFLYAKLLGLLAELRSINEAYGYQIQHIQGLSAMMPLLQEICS

As a reminder, the AC50 is the concentration at which the activity in the assay is half-maximal. As for `ON(Cc1ccccc1)Cc1ccccc1`, the call in [1], in assay [3], in assay [4], in assay [5], in [6] and in assay [7] was inactive. Further, the molecule was called inactive in [8], in [9], in [10], in [11], in assay [12] and in [13]. Further, the molecule was called inactive in assay [14], in assay [15] and in assay [16]. Besides, the AC50 in assay [2] is 41.6 µM (active).
On to `COc1ccc2nc(N)sc2c1`, for which the molecule was classed as inactive in assay [1], in [2], in assay [17], in [4], in assay [5] and in assay [6]. Also, the molecule was classed as inactive in assay [7], in assay [8], in [9], in [10], in assay [11] and in assay [12]. Besides, the result in [14] and in assay [15] was inactive.
Take `Cc1ccc2c(c1)C(=O)c1ccccc1C2=O`: the call in assay [1], in assay [3], in assay [17], in assay [4], in assay [6] and in [9] was inactive. Besides, the result in assay [10], in assay [11], in assay [12], in [13], in assay [15] and in assay [18] was inactive. In addition, the figures for the concentration at half-maximal activity (AC50) in assay [2] and in assay [14] were 6.22 µM (active) and 12.4 µM (active), respectively.
Take `c1cc(C(c2ccc(OCC3CO3)cc2)C(c2ccc(OCC3CO3)cc2)c2ccc(OCC3CO3)cc2)ccc1OCC1CO1` (centres undefined): the concentration at half-maximal activity (AC50) in assay [1] was 34.4 µM (active); in assay [2], 7.01 µM (active); in [5], 31.8 µM (active); in [8], 72.2 µM (active); in assay [9], 36.8 µM (active); in [10], 44.8 µM (active). The AC50 in assay [12] is 17 µM (active); in assay [15], 22.9 µM (active). The molecule was classed as inactive in assay [3], in [4], in assay [6], in [7], in [11] and in assay [16]. For the same molecule, in [18], the result was inactive.

These data come from PubChem BioAssay (EPA / NIEHS).
